Structures can show the parent of a compound that is named as a salt.
What was measured:
Conditions in all cases: incubation time: 27 h, anaerobic, 37 °C;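 for the amine columns active = adjusted P below 0.05 in both replicates with a change the same way and a mean fold change under 0.8 or over 1.25; inactive = the rest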
[1] = system: Clostridium sporogenes DSM 1664; assay: growth (OD595) fold change vs plate DMSO controls (fold change (ratio)); higher = more growth
Method in brief: (§1)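 Absorbance at 595 nm was read after shaking the anaerobic mGAM cultures, which had grown in 96-well plates for 27 h at 37 °C. After blank subtraction and background correction against 20 µM compound solutions in water, a calibration factor of 5 gave OD values. Growth is the fold change against the median of the plate's DMSO controls. Values are the mean of 2 biological replicates, with fold changes above 1.5 set to NA.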

[2] = system: Escherichia coli IAI1; assay: as above
Method in brief: as §1

[3] = system: Klebsiella aerogenes DSM 30053; assay: as above
Method in brief: as §1

[4] = system: Ruminococcus gnavus DSM 108212; assay: as above
Method in brief: as §1

[5] = system: Klebsiella aerogenes DSM 30053; assay: fold change of Histamine concentration vs plate DMSO controls (fold change (ratio)); higher = more amine produced, active = hit call of the paper (significant change in both replicates, either direction)
Method in brief: (§2)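 In 80 µL wells, cultures of four gut bacterial strains in mGAM started at OD 0.1 before a 1:1 dilution and grew anaerobically at 37 °C for 27 h. Compounds were added to 20 µM final, except sweeteners at 50 µM final. After extraction of whole cultures with cold acetonitrile/methanol plus 0.1% formic acid and centrifugation, amines were measured by LC–triple-quadrupole MS in dynamic MRM mode against external calibration curves, with within-batch drift correction. Values give fold change over DMSO controls on the same plate, averaged across 2 biological replicates.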

[6] = system: Clostridium sporogenes DSM 1664; assay: fold change of Tryptamine concentration vs plate DMSO controls (fold change (ratio)); higher = more amine produced, active = hit call of the paper (significant change in both replicates, either direction)
Method in brief: as §2

[7] = system: Ruminococcus gnavus DSM 108212; assay: as above
Method in brief: as §2

[8] = system: Escherichia coli IAI1; assay: fold change of Putrescine concentration vs plate DMSO controls (fold change (ratio)); higher = more amine produced, active = hit call of the paper (significant change in both replicates, either direction)
Method in brief: as §2

[9] = system: Klebsiella aerogenes DSM 30053; assay: as above
Method in brief: as §2

[10] = system: Escherichia coli IAI1; assay: fold change of Cadaverine concentration vs plate DMSO controls (fold change (ratio)); higher = more amine produced, active = hit call of the paper (significant change in both replicates, either direction)
Method in brief: as §2

[11] = system: Klebsiella aerogenes DSM 30053; assay: as above
Method in brief: as §2

[12] = system: Ruminococcus gnavus DSM 108212; assay: fold change of 2-Phenylethylamine concentration vs plate DMSO controls (fold change (ratio)); higher = more amine produced, active = hit call of the paper (significant change in both replicates, either direction)
Method in brief: as §2

Compound	growth [1]	growth [2]	growth [3]	growth [4]	fold change of Histamine concentration [5]	fold change of Tryptamine concentration [6]	fold change of Tryptamine concentration [7]	fold change of Putrescine concentration [8]	fold change of Putrescine concentration [9]	fold change of Cadaverine concentration [10]	fold change of Cadaverine concentration [11]	fold change of 2-Phenylethylamine concentration [12]
C[C@H](CCC(=O)O)[C@H]1CC[C@H]2[C@@H]3CC[C@@H]4C[C@H](O)CC[C@]4(C)[C@H]3CC[C@]12C [Lithocholic acid] (20 µM)	1.13	1.01	1.19	0.903	0.9 (inactive)	1.03 (inactive)	1.05 (inactive)	1.06 (inactive)	0.999 (inactive)	0.975 (inactive)	1.03 (inactive)	1.09 (inactive)
CC(NN)c1ccccc1 (stereo not drawn) [Mebanazine] (20 µM)	1.11	1	0.988	0.887	1.04 (inactive)	1.04 (inactive)	0.985 (inactive)	0.997 (inactive)	1.03 (inactive)	0.986 (inactive)	0.998 (inactive)	0.916 (inactive)
CN1CCN(C(c2ccccc2)c2ccc(Cl)cc2)CC1 (stereo not drawn) [Chlorcyclizine hydrochloride] (20 µM)	1.15	1.16	0.997	0.999	1.09 (inactive)	0.979 (inactive)	0.89 (inactive)	1.14 (inactive)	1 (inactive)	0.889 (inactive)	0.981 (inactive)	0.919 (inactive)
CCOc1ccc2c(c1)C(C)=CC(C)(C)N2 [Ethoxyquin] (20 µM)	0.801	1	1.01	1.22	1.07 (inactive)	1.06 (inactive)	0.854 (inactive)	1 (inactive)	1.01 (inactive)	0.994 (inactive)	0.986 (inactive)	0.807 (inactive)
CC(C)NCC(O)COc1cccc2[nH]c3ccccc3c12 (stereo not drawn) [Carazolol] (20 µM)	0.738	1	0.956	1.12	1.06 (inactive)	0.732 (inactive)	1.07 (inactive)	0.922 (inactive)	0.966 (inactive)	0.889 (inactive)	0.992 (inactive)	1.14 (inactive)
O=C1CCC(N2C(=O)c3ccccc3C2=O)C(=O)N1 (stereo not drawn) [Thalidomide] (20 µM)	1.13	0.98	1.04	1.15	1 (inactive)	1 (inactive)	0.971 (inactive)	0.97 (inactive)	1.02 (inactive)	1.02 (inactive)	1 (inactive)	0.981 (inactive)
COCCOC(=O)C1=C(C)NC(C)=C(C(=O)OC(C)C)C1c1cccc([N+](=O)[O-])c1 (stereo not drawn) [Nimodipine] (20 µM)	0.946	0.814	1.03	0.991	0.947 (inactive)	0.965 (inactive)	0.909 (inactive)	0.889 (inactive)	0.99 (inactive)	1.09 (inactive)	1.01 (inactive)	0.903 (inactive)
CCCCCCOc1ccccc1C(N)=O [Exalamide] (20 µM)	1.34	0.997	1.03	1.23	0.934 (inactive)	0.949 (inactive)	0.95 (inactive)	0.952 (inactive)	1.01 (inactive)	1.03 (inactive)	0.997 (inactive)	0.936 (inactive)
CC(=O)CC(c1ccc([N+](=O)[O-])cc1)c1c(O)c2ccccc2oc1=O (stereo not drawn) [Acenocoumarol] (20 µM)	0.894	1.02	1.02	0.886	0.909 (inactive)	0.94 (inactive)	1.01 (inactive)	1.05 (inactive)	0.989 (inactive)	1.01 (inactive)	1.01 (inactive)	1.02 (inactive)
Cn1cc(C(=O)Nc2ccc(F)cc2-c2ccc(Cl)c(Cl)c2)c(C(F)F)n1 (20 µM)	1.12	1	0.972	1.21	1.06 (inactive)	1.01 (inactive)	0.907 (inactive)	1.01 (inactive)	1.01 (inactive)	0.998 (inactive)	0.986 (inactive)	0.931 (inactive)
CC(C)(S)C(N)C(=O)O (racemic) [D,L-Penicillamine] (20 µM)	1.05	1.08	1.02	0.873	0.909 (inactive)	0.993 (inactive)	0.968 (inactive)	0.99 (inactive)	0.954 (inactive)	1 (inactive)	0.974 (inactive)	0.956 (inactive)
CN(C)c1nc(N(C)C)nc(N(C)C)n1 [Altretamine] (20 µM)	0.899	1.05	0.993	0.972	1.08 (inactive)	0.977 (inactive)	1.06 (inactive)	1.15 (inactive)	1.04 (inactive)	1.01 (inactive)	1 (inactive)	1.07 (inactive)
COc1cc(/C=C/C(=O)N2CCN(CC(=O)N3CCCC3)CC2)cc(OC)c1OC [Cinepazide maleate] (20 µM)	1.13	1.06	1.02	1.02	1.03 (inactive)	1.07 (inactive)	1.1 (inactive)	1.01 (inactive)	0.911 (inactive)	0.933 (inactive)	1.06 (inactive)	1.14 (inactive)
C[C@@H]1CCC[C@H](C)N1NC(=O)c1ccc(Cl)c(S(N)(=O)=O)c1 [Clopamide] (20 µM)	1.09	0.983	0.983	1.04	1.07 (inactive)	1.07 (inactive)	1.02 (inactive)	0.989 (inactive)	1.03 (inactive)	1 (inactive)	1.01 (inactive)	1.03 (inactive)
CC(=O)O[C@H]1C[C@@H]2CC[C@@H]3[C@H](CC[C@@]4(C)[C@H]3C[C@H]([N+]3(C)CCCCC3)[C@@H]4OC(C)=O)[C@@]2(C)C[C@@H]1N1CCCCC1 [Vecuronium bromide] (20 µM)	0.99	0.99	1.01	0.872	1.04 (inactive)	1.01 (inactive)	0.967 (inactive)	0.872 (inactive)	1 (inactive)	0.992 (inactive)	0.992 (inactive)	1.03 (inactive)
CC(=O)c1cc2cccc(OCC(O)CNC(C)C)c2o1 (stereo not drawn) [Befunolol] (20 µM)	0.992	1.1	0.953	0.98	1.07 (inactive)	1.06 (inactive)	1.02 (inactive)	1.06 (inactive)	0.972 (inactive)	0.997 (inactive)	0.995 (inactive)	1.06 (inactive)
CCC(=O)[C@@]1(C)[C@H](C)C[C@H]2[C@@H]3CCC4=CC(=O)C=C[C@]4(C)[C@H]3[C@@H](O)C[C@@]21C [Rimexolone] (20 µM)	1.08	0.953	1.01	1.07	1.02 (inactive)	0.98 (inactive)	1.05 (inactive)	0.983 (inactive)	1 (inactive)	1.01 (inactive)	0.991 (inactive)	1.04 (inactive)
Cc1oncc1C(=O)Nc1ccc(C(F)(F)F)cc1 [Leflunomide] (20 µM)	1.13	0.978	1.03	0.971	1.06 (inactive)	0.995 (inactive)	0.998 (inactive)	1.01 (inactive)	1.01 (inactive)	1.08 (inactive)	1 (inactive)	1.01 (inactive)
COC(=O)C1=C(C)NC(C)=C(C(=O)OC2CCCN(Cc3ccccc3)C2)C1c1cccc([N+](=O)[O-])c1 (stereo not drawn) [Benidipine hydrochloride] (20 µM)	1.1	1.23	1.02	0.864	0.929 (inactive)	0.912 (inactive)	0.983 (inactive)	1.24 (inactive)	1.02 (inactive)	0.989 (inactive)	1.02 (inactive)	0.986 (inactive)
Cc1cc(C#N)cc(C)c1Oc1nc(Nc2ccc(C#N)cc2)nc(N)c1Br [Etravirine] (20 µM)	1.06	1.01	1.13	1.03	1.01 (inactive)	1.03 (inactive)	0.995 (inactive)	1.03 (inactive)	1 (inactive)	1.04 (inactive)	0.981 (inactive)	1.03 (inactive)
COc1ccc2[nH]c([S+]([O-])Cc3ncc(C)c(OC)c3C)nc2c1 (stereo not drawn) [Omeprazole] (20 µM)	1.05	0.96	1.01	1.2	0.936 (inactive)	1.02 (inactive)	1.01 (inactive)	0.97 (inactive)	1.01 (inactive)	1 (inactive)	1 (inactive)	1.02 (inactive)
Cn1c(=O)cc(N2CCC[C@@H](N)C2)n(Cc2ccccc2C#N)c1=O [Alogliptin benzoate] (20 µM)	1.06	0.955	1.09	1.02	0.923 (inactive)	1.01 (inactive)	0.899 (inactive)	1.01 (inactive)	1.01 (inactive)	0.992 (inactive)	1.01 (inactive)	0.897 (inactive)
OC[C@@H](O)[C@@H](O[C@H]1O[C@H](CO)[C@@H](O)[C@H](O)[C@H]1O)[C@H](O)[C@@H](O)CO [Maltitol] (50 µM)	1	0.988	1.02	0.976	1 (inactive)	1.01 (inactive)	0.988 (inactive)	1.05 (inactive)	1.02 (inactive)	1.04 (inactive)	1.01 (inactive)	0.941 (inactive)
CN(C)CCCOc1nn(Cc2ccccc2)c2ccccc12 [Benzydamine hydrochloride] (20 µM)	1.1	0.95	0.978	1.04	1.05 (inactive)	0.95 (inactive)	0.986 (inactive)	0.983 (inactive)	1.03 (inactive)	0.967 (inactive)	1.01 (inactive)	0.92 (inactive)

Reference: the supplement of paper PMC12494721
